Test results published in PubChem BioAssay (NCI).
Where “and” joins values, the source holds several entries; their conditions need not be identical. Equal entries are not always repeated. This is part of a sample that, as a whole, favours compounds with a hit. Of some 83,000 tested, about 20% had one in any assay.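 Plates (96-well) were seeded with cells, treated with compound at one concentration, and incubated for 48 hours before percent growth was determined.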 Calls of active or inactive are those of the source. Rule for the calls: active = growth percent below 10; inactive = the rest.

These compounds were tested on MDA-MB-468 breast (assay: NCI-60 one-dose screen, 48 h (100 = growth as untreated, 0 = no growth, -100 = all killed)). Details: 10 µM unless noted.

| SMILES | growth |
| --- | --- |
| Cc1cc2nc3ccc(=[N+](C)C)cc-3sc2cc1N | -13.4% (active) and -40.6% (active) |
| Cc1nn(-c2ccccc2)c2c1N=c1s/c(=C\c3ccc(C(F)(F)F)cc3)c(=O)n1CN2 | 44.1% (inactive) |
| O=C(c1ccccc1)[C@@H](c1ccccc1)[C@]1(O)C(=O)Nc2ccccc21 | 102% (inactive) |
| C/C=C/CC(C)C(O)[C@H](NC(=O)[C@@H]1CCCN1C(=O)[C@](C)(CC)NC(=O)CCCCCCCCC)C(=O)N[C@@](C)(CC)C(=O)N[C@@H](CCC(N)=O)C(=O)N[C@H](CCC(N)=O)C(=O)NC(C)(C)C(=O)NC(C)(C)C(=O)N[C@@H](CCC(N)=O)C(=O)N[C@H](CC(C)C)C(=O)N[C@H](CO)CC(C)C (some centres undefined) | -10.2% (active) and -64% (active) |
| CCOC(=O)c1c(C)nc2c(c1N)/C(=C/c1cccs1)C(=O)N2Cc1ccccc1 | 47.6% (inactive) |
| Cc1ccc(NC(=O)c2sc3nc4c(cc3c2N)C(=O)CCC4)cc1C | 50.7% (inactive) |
| Oc1ccc(C2OCCO2)c2cccnc12 | 62.4% (inactive) |
| CCNCCNc1cc(-c2ccc(C(=O)OC)cc2)c(C#N)c2nc3ccccc3n12 | 31.4% (inactive) |
| CCOC(=O)c1c2c(n3ccccc13)C(=O)c1ncccc1C2=O | 80.8% (inactive) |
| CCCCCCCCCCCCCC(=O)Oc1ccc[nH]c1=O | 89.4% (inactive) |
| CN1CCN(Cc2ccc(NC(=O)c3cncc(C#Cc4cncc5ncccc45)c3)cc2C(F)(F)F)CC1 | 43.5% (inactive) |
| O=C(Nc1ccc(Cl)cc1)c1cc(-c2ccc(F)cc2)c2sc(=O)[nH]c2n1 | -8.3% (active) |
| CCNC(=S)NNC(=O)c1cc2ccc1CCc1ccc(cc1)CC2 | 106% (inactive) |
| CNC(=O)c1[nH]cc(-c2ccccc2)c1-c1cc(OC)c2c(c1OC)OCO2 | 100% (inactive) |
| CCCCNC(=O)NS(=O)(=O)c1ccc(N2N=C(c3ccc(C)cc3C)CC2c2ccc(N(C)C)cc2)cc1 (centres undefined) | 60% (inactive) |
| Nc1nc(=S)c2ncn(C3OC(COC(=O)c4ccc(Cl)cc4)C(OC(=O)c4ccc(Cl)cc4)C3OC(=O)c3ccc(Cl)cc3)c2[nH]1 (centres undefined) | 23.6% (inactive) |
| COC(=O)c1ccc2[nH]c(O)c(C(=Nc3ccc(N(C)C(=O)CN4CCN(C)CC4)cc3)c3cccc(OC)c3)c2c1 | 37.3% (inactive) |

| SMILES | growth |
| --- | --- |
| COc1cc2nc(Cc3ccc(C)cc3)[nH]c(=O)c2cc1OC | 98.8% (inactive) |
| O=C(/C=C/C12c3ccccc3C(c3ccccc31)C1C(=O)NC(=O)C12)c1ccco1 (centres undefined) | 21.8% (inactive) |
| CC(CN(C)C)CN1c2ccccc2CCc2ccccc21 (centres undefined) | 41.7% (inactive) |
| COc1ccc(NC(=O)c2sc3nc(C)c(C(O)c4ccccc4)cc3c2N)cc1 (centres undefined) | 14.1% (inactive) |
| COc1cccc(-c2nc3sccn3c2-c2ccnc(NCCCNS(=O)(=O)c3cccc(F)c3)c2)c1 | 8.57% (active) |
| Cc1cccc(Oc2ccc(Nc3ncnc4ccc(NC(=O)CN(C)C)cc34)cc2Cl)c1 | -45.2% (active) |
| COc1ccc(CCN=Cc2ccc(Cl)cc2)cc1OC | 117% (inactive) |
| CCN(CC)S(=O)(=O)c1ccc(OC)c(NC(=O)c2[nH]c(C)c3c2CCCCC3=O)c1 | 10.7% (inactive) |
| Cn1cc(-c2nonc2-c2cn(C)c3ccc(F)cc23)c2ccccc21 | 0.775% (active) |
| CCCN1C2CCC1/C(=C\c1ccc(OC)cc1)C(=O)/C2=C/c1ccc(OC)cc1 | 55.9% (inactive) |
| CCOc1ccc(C(C)=O)cc1NC(=O)c1cccc(-c2nnn(CC)n2)c1 | 17.5% (inactive) |
| OCC(O)COc1ccc(Cl)cc1Cl (centres undefined) | 111% (inactive) |
| COc1cc(C(=O)Nc2cc(OC)c3ccn(C)c3c2)cc2c1C[C@]1(C)CC[C@@H](O)C(C)(C)[C@H]1O2 | 8.94% (active) |
| COc1cc(Cl)ccc1C | 64.9% (inactive) |
| COC12C=C/C(=C(/C(=O)OCc3ccncn3)C(=O)CCCCCCCCC3(OC)C=C/C(=C(/C(=O)OCc4ccncn4)C(=O)CCCCCCCC1)O3)O2 | -45.5% (active) |
| COC1C(O)CC(OC2CC(OC3CC(O[C@@H]4C(=O)c5c(cc6cc(OC7CC(OC8CC(O)C(O)C(C)O8)C(O)C(C)O7)c(C)c(O)c6c5O)CC4[C@H](OC)C(=O)C(C)=O)OC(C)C3O)OC(C)C2O)OC1C (some centres undefined) | -64.7% (active) |
| CCCCCCCCCCSC(=N)N (tested in a mixture with another compound) | -9.42% (active) |
